SMN2 splice enh: increases expression of the SMN2 splice variant; AID 1458; 210,000 compounds, 2.8% hits; Potency, µM (top dose mostly 46.1 µM), for the others: at the top dose activity change, positive = activation, actives largely listed as activators; HEK293 SMN2-luciferase splicing reporter, luminescence, 30-36 h; note: % of control where 0% means no effect; nearly all actives have a fitted effect of over 55% in size
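HEK293 cells carry an SMN2 minigene-luciferase reporter in which exon 7 inclusion puts luciferase in frame. Cells were seeded at 2000 cells/well, attached for 10-12 hours, then exposed to compounds for 30-36 hours at 37C before ONE-Glo luminescence.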
ELG1 genotox: genotoxicity induction in ELG1-luciferase HEK293T cells | Potency, µM (top dose mostly 46 µM), without a hit: at the highest dose activity change, positive = activation, hits mostly activators | 330,000 compounds, 1.3% hits | AID 504466 | HEK293T ELG1-luciferase reporter, luminescence, 16 h; note: % of control where 0% means no effect; nearly all actives have a fitted effect of over 60% in size
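Screening used a luciferase reporter fused to human ELG1 in HEK293T cells. Luminescence was read on a CCD plate imager after 16 hr exposure and 30 min ONE-Glo incubation.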
FLuc counter: inhibits or activates purified firefly luciferase, miR-21 counter-screen. AID 588342. 360,000 compounds, 6.9% hits. purified FLuc, Km substrates, luminescence inhibition. Potency, µM (top dose mostly 57.5 µM), for the others: at the highest dose activity change, negative = inhibition, actives largely listed as inhibitors;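 note: plate controls were vehicle for no effect and reference inhibitor for full effect; nearly all actives have a fitted effect of over 55% in size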
Target sequence (P08659 whole entry, looked up): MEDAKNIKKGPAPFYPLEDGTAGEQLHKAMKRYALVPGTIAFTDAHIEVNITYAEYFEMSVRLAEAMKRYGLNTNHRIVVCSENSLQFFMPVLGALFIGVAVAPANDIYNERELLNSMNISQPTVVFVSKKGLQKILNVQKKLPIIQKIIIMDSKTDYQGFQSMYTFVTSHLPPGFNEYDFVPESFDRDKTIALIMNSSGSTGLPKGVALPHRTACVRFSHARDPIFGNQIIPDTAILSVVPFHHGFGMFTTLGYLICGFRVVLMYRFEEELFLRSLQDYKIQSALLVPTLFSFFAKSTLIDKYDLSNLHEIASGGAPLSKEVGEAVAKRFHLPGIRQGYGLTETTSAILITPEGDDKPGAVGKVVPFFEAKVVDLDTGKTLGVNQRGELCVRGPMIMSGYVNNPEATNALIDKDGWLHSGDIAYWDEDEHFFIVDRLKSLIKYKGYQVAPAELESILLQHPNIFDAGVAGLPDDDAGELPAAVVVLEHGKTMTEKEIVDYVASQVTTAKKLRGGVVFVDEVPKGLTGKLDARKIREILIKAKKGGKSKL
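Purified P. pyralis luciferase, 10 nM final, with Km-level 10 uM D-luciferin and 10 uM ATP in 50 mM Tris acetate pH 7.5, 10 mM Mg acetate, 0.01% Tween-20, 0.05% BSA; 6-point qHTS titration about 60 µM downward; luminescence read.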
Luc counter: blocks Kinase-Glo luciferase, a counter-screen artifact; Q27757; Kinase-Glo luciferase, ATP luminescence, 8 min; Potency, µM (series often up to 38.3 µM), for inactives: at the top dose activity change, negative = inhibition, usual class: inhibitors; 200,000 compounds, 0.28% hits; AID 1379; note: % is set by controls: 0 for no effect and ±100 for the full control effect; nearly all actives have a fitted effect of over 60% in size
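Compound is pinned into ATP-containing buffer (10 uM ATP, imidazole pH 7.2, 7 mM MgCl2). Kinase-Glo luciferase reagent is then added. Light output is recorded following an 8-min room-temperature incubation.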
NPC1 promoter act: activates the NPC1 promoter; AID 485313; Potency, µM (highest dose often 9.22 µM), without a hit: at the highest dose activation, most hits filed as activators; 320,000 compounds, 2.4% hits; Huh7 NPC1 promoter luciferase reporter, 24 h; note: % of control where 0% means no effect; nearly all actives have a fitted effect of over 60% in size
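Huh7 cells stably carrying NPC1 promoter–luciferase, plated in Opti-MEM with 10% FBS for 2 h, were exposed to compound in DMSO for 24 h at 37 °C; luciferase reagent was added for 10 min and luminescence read.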
Rab9 promoter act: Rab9 promoter activation; Huh7 Rab9 promoter-luciferase reporter, luminescence, 24 h; Potency, µM (highest dose often 9.22 µM), for inactives: at the highest dose activation, negative = inhibition, actives largely listed as activators; 320,000 compounds, 2.8% hits; note: % of control where 0% means no effect; nearly all actives have a fitted effect of over 60% in size
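Luminescence from Amplite-detected luciferase (10 minutes, ambient) reports Rab9 promoter activation. Before that, stable Rab9-luciferase Huh7 cells (1500/well, reduced-serum OP-MEM I plus 10% FBS) were exposed to compound for 24 hours at 37C.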
Active calls of the source: *; ? = inconclusive; / = no result given; [ ] = remark or other dose. Only some compounds are listed: those with a hit (about 7.3% of all), similar ones and a draw of the others. Calls come from the whole dose curve; as a rule, active = well fitted curve in the direction sought with a large enough effect; inconclusive = small, poorly fitted or top-dose-only effect, or another doubt; inactive = no such curve, though single readings can be large; an effect the other way counts as inactive or inconclusive. Potency is the fitted concentration of half-maximal effect.

SMILES	SMN2 splice enh	ELG1 genotox	FLuc counter	Luc counter	NPC1 promoter act	Rab9 promoter act
CC(C)(C)c1ccc(OCC(=O)Nc2ccncc2)c(Br)c1	/	1%	21µM*	/	-2%	-1%
COC(=O)c1ccc2nc(Nc3nc4c(F)cc(F)cc4s3)sc2c1	-85%	?	5.4µM*	1%	-16%	-25%
C=CCn1cnc2c(c1=O)c1nc3ccccc3nc1n2/N=C/c1cccc(OC)c1OC	0%	-16%	-5%	-3%	1%	-3%
CN(C)c1ccc(C(C#N)c2ccccc2)nn1 (stereo not drawn)	6%	1%	-4%	-2%	3.2µM*	1.4µM*
C=CCNC(=O)c1cc(-c2ccc(Br)cc2)on1	11µM*	?	?	-2%	1.3µM*	0.79µM*
COc1cc(OC)c(NC(=S)Nc2cc(Cl)cc(Cl)c2)cc1Cl	-26%	-8%	5%	-8%	-1%	-2%
NC(=O)NC(CC(=O)NCCCc1ccccc1)c1ccc(Cl)cc1 (stereo not drawn)	/	-2%	-2%	/	-7%	-5%
CSc1ccc(C2NC(=O)c3c(sc4c3CCN(C)C4)N2)cc1 (stereo not drawn)	-1%	-1%	?	-8%	-1%	-9%
NC(=O)c1cnn(-c2cccc(Cl)c2)c1N	/	1%	6%	/	-5%	-1%
O=C(Nc1ccc(N2CCCCC2)cc1)c1cccnc1Cl	-6%	21µM*	?	-5%	22%	?
CCC(=O)Oc1ccc(-c2nc(-c3cccnc3)no2)cc1	?	?	3.4µM*	?	4µM*	4.5µM*
CCOC(=O)c1ccccc1NC(=O)COC(=O)CCC1CCCC1	/	3%	-2%	/	-3%	0%
CC(=O)Nc1ccc(NC(=O)C2CCCCC2C(=O)O)cc1 (stereo not drawn)	5%	1%	1%	2%	-1%	-3%
CCC(=O)Oc1ccc(C(=O)Nc2cccc(C(=O)NC(C)(C)C)c2)cc1	17%	-1%	11µM*	-5%	-1%	0%
CC1=CC(=C(C#N)c2nc3ccccc3s2)C=C(C)N1Cc1ccco1	-16%	1%	4.8µM*	-3%	2%	6%
O=C(NC1CCS(=O)(=O)C1)c1ccc(N2CCCCC2)c([N+](=O)[O-])c1 (stereo not drawn)	/	1%	3%	/	-1%	0%
CSc1ncccc1C(=O)OCC(=O)c1ccc(Br)s1	2%	-2%	12µM*	-4%	0%	9%
CC(C)c1ccc(/C=C/C(=O)O)cc1	/	1%	19µM*	/	0%	-6%
COc1cc(-c2noc(C3CC(=O)N(c4ccc5c(c4)OCCO5)C3)n2)cc(OC)c1OC (stereo not drawn)	/	/	-10%	/	/	/
CC(/C=C1\SC(=S)N(CC(=O)N2CCN(c3ccccc3)CC2)C1=O)=C\c1ccccc1	-1%[1.84 µM]	-2%	1%	-2%	-2%	-5%
O=C(CCc1nc2ccccc2s1)Nc1ccccc1	-1%	0%	?	2%	1%	2%
Cc1ccnc(SCC(=O)c2ccc(Br)s2)n1	15%	4%	-7%	-1%	-1%	18%
O=C(NC(=O)c1ccccc1)Nc1ccc(Cl)cn1	/	1.5µM*	2.1µM*	/	0.63µM*	1µM*
COc1cc(NC(=O)c2ccc(Br)o2)ccc1NC(=O)c1ccccc1Cl	-14%	-3%	-16%	4%	0%	3%
CC(C)CC(C)NC(=O)c1ccc(C(F)(F)F)cc1 (stereo not drawn)	/	3%	-15%	/	-2%	0%
SMILES	SMN2 splice enh	ELG1 genotox	FLuc counter	Luc counter	NPC1 promoter act	Rab9 promoter act
Brc1ccccc1-c1nnc(-c2cccnc2)o1	2%	18µM*	15µM*	0%	?	?
COC(=O)Cn1ncc2c(C)n(Cc3ccccc3)c(C)c2c1=O	18µM*	21µM*	12µM*	-5%	?	?
Cc1cc(N)n2ncc(-c3ccc(Cl)cc3)c2n1	21%	?	13µM*	3%	2.8µM*	3.2µM*
COc1ccccc1Nc1nc(Cl)nc(NC(C)(C)C)n1	-7%	-6%	?	0%	0%	9%
COc1ccc(-c2cnn3c(C)cc(C)nc23)cc1OC	/	/	2%	/	/	/
Cc1cc(C)c(NC(=O)CSc2ncc(S(=O)(=O)c3ccc(C(C)(C)C)cc3)c(=O)[nH]2)c(C)c1	-13%	/	11µM*	/	/	/
CCN1C(=O)S/C(=C\c2ccc(N3CCOCC3)cc2C)C1=O	/	?	2.7µM*	/	2µM*	2µM*
Cc1ccc(NC(=O)c2oc3ccccc3c2C)nc1	/	?	12µM*	/	3.5µM*	3.2µM*

Bioassay records deposited in PubChem BioAssay by National Center for Advancing Translational Sciences (NCATS).
